Compound activity deposited in PubChem BioAssay by National Center for Advancing Translational Sciences (NCATS).
A selection: hits, their analogues and other compounds. The true share with any hit is near 21%.
Gal4-VP16 FLuc: counter-screen for ROR gamma inhibitors: Gal4-VP16 reporter. hit rate 3.5% among 310,000. Drosophila S2 Gal4-VP16 UAS-luciferase, luminescence, 20 h. Potency, µM (highest dose often 53.6 µM), inactives show top-dose activity, negative = inhibition, usual class: inhibitors;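 further: Gal4-VP16 expression switched on by copper sulfate through the metallothionein promoter; potency means the concentration at half of the fitted maximal effect; nearly all actives have a fitted effect of over 50% in size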
TDP1 cell noCPT: qHTS for Inhibitors of human tyrosyl-DNA phosphodiesterase 1 (TDP1): qHTS in cells in absence of CPT. DT40 Tdp1-/- hTDP1 cells, no CPT, ATP luminescence, 48 h. Potency, µM (series often up to 46.2 µM), inactives show at the highest dose activity change, negative = growth inhibition, usual class: inhibitors. hit rate 15% among 420,000. AID 686978, 2013; further: potency means the concentration at half of the fitted maximal effect; nearly all actives have a fitted effect of over 55% in size
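Seeded 400 DT40-hTDP1 cells/well (vehicle DMSO, no 20 nM CPT); pinned compounds; ≥48 hr at 37 °C; CellTiter-Glo luminescence as viability measure.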
TDP1 cell CPT: growth inhibition of DT40 Tdp1-/-;hTDP1 cells with camptothecin (screen for TDP1 inhibitors); chicken DT40 Tdp1-/-;hTDP1 cells + 20 nM CPT, ATP luminescence, 48 h; Potency, µM (series often up to 46.2 µM), for inactives: top-dose activity change, negative = growth inhibition, actives largely listed as inhibitors; hit rate 12% among 420,000; AID 686979; further: potency means the concentration at half of the fitted maximal effect; nearly all actives have a fitted effect of over 55% in size
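Chicken DT40 Tdp1-/- cells complemented with human TDP1, 400 cells/well, exposed to compounds plus 20 nM camptothecin for at least 48 h at 37 C; viability read as ATP content by CellTiter-Glo luminescence.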
ELG1 DNA repair: ELG1-dependent DNA repair inhibition; HEK293T ELG1-luciferase reporter, luminescence, 16 h; DNA damage induced by 5-fluorouridine; Potency, µM (top dose mostly 46.1 µM), inactives show top-dose activity change, negative = inhibition, hits mostly inhibitors; hit rate 2.3% among 330,000; AID 504467; further: potency means the concentration at half of the fitted maximal effect; nearly all actives have a fitted effect of over 55% in size
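Step one: seed 2,000 cells per well. Step two: pin-transfer compound or DMSO alongside 5-fluorouridine. Step three: incubate 16 hr, 37 °C, 5% CO2. Step four: add ONE-Glo, wait 30 min, read luminescence.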
IL1B secr inh: inhibitors of inflammasome signaling (IL-1 beta secretion); THP-1 LPS/ATP IL-1B secretion, AlphaLISA, 16 h; active compounds read low; activity change, % at 57.5 µM; hit rate 4.7% among 360,000; AID 743279; in the data active means activity change below about -50%; inconclusive means mostly about -30% to -49%
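Secreted IL-1B measured by AlphaLISA bead assay after 16 h compound exposure of THP-1 cells; compounds (final up to 57.5 uM) added 1 h before LPS (250 ng/mL) and ATP (1.25 mM) stimulation; lower signal means less secretion.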
RORg inh: inhibitors of mouse ROR gamma transcriptional activity | P51450 | Drosophila S2 Gal4-RORgamma UAS-luciferase reporter, 20 h | Potency, µM (doses to about 53.6 µM), for the others: at the highest dose activity change, negative = inhibition, hits mostly inhibitors | hit rate 5.4% among 310,000; further: potency means the concentration at half of the fitted maximal effect; nearly all actives have a fitted effect of over 60% in size
Target sequence (P51450 whole entry, looked up, the tested form may be a part): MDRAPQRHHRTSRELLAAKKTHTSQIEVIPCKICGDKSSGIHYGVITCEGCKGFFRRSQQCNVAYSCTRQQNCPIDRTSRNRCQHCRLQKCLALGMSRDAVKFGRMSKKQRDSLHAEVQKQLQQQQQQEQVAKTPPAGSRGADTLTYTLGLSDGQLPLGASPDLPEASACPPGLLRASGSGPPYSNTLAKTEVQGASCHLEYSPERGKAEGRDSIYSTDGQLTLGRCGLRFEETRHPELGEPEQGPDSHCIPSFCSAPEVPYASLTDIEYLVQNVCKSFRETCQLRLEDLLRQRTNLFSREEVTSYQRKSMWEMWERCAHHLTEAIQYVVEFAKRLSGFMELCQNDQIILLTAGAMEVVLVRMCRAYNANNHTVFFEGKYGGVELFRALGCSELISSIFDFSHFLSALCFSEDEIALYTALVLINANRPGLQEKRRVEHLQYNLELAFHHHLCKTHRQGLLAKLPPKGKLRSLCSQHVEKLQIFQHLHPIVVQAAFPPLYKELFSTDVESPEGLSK
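Drosophila Schneider cells stably carrying a metallothionein-driven Gal4 DBD–ROR gamma fusion and a UAS-Photinus luciferase reporter were exposed to compound for 1 hr, then induced with copper sulfate (700 uM final) for 20 hr at ambient temperature before luminescence reading.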
Starred values were filed as active, the others as inactive; ? = inconclusive; · = no result shown. Unless noted, the call rests on the fitted dose curve; in most records, active means well fitted curve in the direction sought with a large enough effect; inconclusive means small, poorly fitted or top-dose-only effect, or another doubt; inactive means no such curve, though single readings can be large; an effect the other way counts as inactive or inconclusive. On the % scale 0 is the no-effect control and ±100 the full control effect.

SMILES | Gal4-VP16 FLuc | TDP1 cell noCPT | TDP1 cell CPT | ELG1 DNA repair | IL1B secr inh | RORg inh
Cc1ccc(-c2n[nH]c3c2C(c2ccccc2Cl)N(c2ccc(C(=O)O)cc2)C3=O)cc1 (stereo not drawn) | · | ? | -23% | · | · | ·
CN1CCN(c2ccc(C(CC(N)=O)NC(=O)Cc3cccc4ccccc34)cc2[N+](=O)[O-])CC1 (stereo not drawn) | -5% | 4% | -28% | 10% | 0 | -5%
CC1(C(=O)NS(=O)(=O)C2CC2)CCN(C(=O)c2c(F)cccc2F)C1 (stereo not drawn) | · | -1% | 2% | · | 19 | ·
Cc1ccc(Cc2c(C)nc3nc(SCC(=O)NCCC(C)C)nn3c2C)cc1 | · | 23µM* | ? | · | · | ·
Cc1ccc(C(=O)NCCSc2c(C)[nH]c3ccccc23)cc1[N+](=O)[O-] | ? | 21µM* | 10µM* | ? | -23 | ?
Cc1ccc(N2C(=O)CC(SCC(=O)Nc3ccc(S(N)(=O)=O)cc3)C2=O)cc1 (stereo not drawn) | ? | ? | ? | ? | -6 | ?
CC(CC(=O)N1CCN(c2ccccc2)CC1)S(=O)(=O)c1ccc2c(c1)NC(=O)CO2 (stereo not drawn) | -19% | ? | 21µM* | 10µM* | 22 | ?
COc1ccc(NC(=O)c2cc(-c3ccc(F)cc3OC)n[nH]2)c(OC)c1 | · | 15µM* | 16µM* | · | · | ·
CCOc1ccc(CCNS(=O)(=O)c2c(C)nc3sc(C)cn3c2=O)cc1OCC | · | 3% | -3% | · | · | ·
CC(C)Cc1c2c([nH]c(=S)c1C#N)CCCC2 | ? | ? | -6% | -18% | 18 | 6.3µM*
COc1ccc(C(=O)NCC(=O)OCc2cc(=O)n3nc(C4CCCCC4)sc3n2)cc1 | · | -5% | -25% | · | · | ·
CCCCCNCCCCC | 1% | · | · | · | · | -23%
COCCCN1C(=O)c2[nH]nc(-c3ccccc3O)c2C1c1cccc(Cl)c1 (stereo not drawn) | ? | 2.9µM* | 21µM* | ? | 10 | ?
COc1ccc(-c2cc(=O)c3c(O)cc(O)c(-c4cc(-c5cc(=O)c6c(O)cc(O)cc6o5)ccc4OC)c3o2)cc1 | -7% | ? | ? | · | · | 15%
CCNc1ncc2nc(-c3cn(C)c4ccccc34)c(=O)n(C)c2n1 | 3% | -11% | ? | · | · | -19%
O=C(Cn1ccc2cc(S(=O)(=O)N3CCCC3)ccc21)NCc1ccc(Cl)cc1 | · | -27% | ? | · | · | ·
O=C(C[C@@H]1C/C=C\CC[C@H](Cc2ccc(F)cc2)C(=O)OC[C@@H]2CCCN2C1=O)NCCO | · | ? | ? | 12% | 3 | ·
COc1ccc2cc(C3C(C#N)=C(N)OC(C)=C3C(C)=O)c(Cl)nc2c1 (stereo not drawn) | 6% | 21µM* | ? | -12% | -3 | 44%
OCCNc1nc(Nc2ccccc2)nc(Nc2ccccc2)n1 | -1% | -23% | ? | 8% | -12 | 5%
c1ccc2c(Nc3ccc4c(c3)OCCO4)c3c(nc2c1)CCCC3 | -5% | 16µM* | 4.6µM* | ? | -134* | 13%
Cc1ccc(CSc2nc(=O)c3c(C)cc(C)nc3n2C2CC2)cc1 | · | 21µM* | 21µM* | · | · | ·
COc1ccccc1N1CCN(C(=O)CSc2nc(-c3ccc(C(C)C)cc3)no2)CC1 | · | 6.5µM* | 23µM* | · | · | ·
COc1ccn(C2CCCCO2)c(=O)n1 (stereo not drawn) | · | 2% | -13% | · | -10 | ·
O=C(NC(=S)NCc1ccccc1)c1ccc(Br)o1 | 13µM* | · | · | 3% | · | ?
CC1CC2(CCCC2)N(C(=O)c2ccccc2)Cc2ccccc21 (stereo not drawn) | 3% | ? | 9.2µM* | 26% | -16 | 38%
SMILES | Gal4-VP16 FLuc | TDP1 cell noCPT | TDP1 cell CPT | ELG1 DNA repair | IL1B secr inh | RORg inh
O=C(NCCNC(=O)c1ccccn1)c1ccccc1 | -4% | 1% | -1% | 0% | -2 | ?
COCCCNc1nnc(Cc2ccc(Cl)cc2)c(=O)[nH]1 | -4% | 0.82µM* | 0.41µM* | -3% | 24 | -8%
O=C(/C=C/c1cc([N+](=O)[O-])ccc1OC(F)F)Nc1cccc2ccccc12 | -9% | ? | ? | ? | 10 | 20%
CN(C)S(=O)(=O)c1cccc(NC(=O)CC23CC4CC(CC(C4)C2)C3)c1 | 9% | 21µM* | 23µM* | -16% | 3 | ?
CCCN(CCC)CC(O)CN(c1ccccc1)S(=O)(=O)c1ccc(C)cc1 (stereo not drawn) | -1% | ? | ? | 16% | -24 | -4%
CCc1noc(C)c1C(=O)NNC(=O)c1ccccc1F | · | ? | -11% | ? | -8 | ·
O=C(COc1ccc(S(=O)(=O)N2CCOCC2)cc1Cl)N1CCCC1 | 6% | -20% | 2% | -1% | 37 | -2%
Cc1ccc(NC(=O)CN2C(=O)CSc3ccc(S(=O)(=O)N(C)C)cc32)cc1C | · | ? | 16µM* | · | · | ·
CC(C)NC(=O)N(C)C[C@@H]1Oc2ccc(NC(=O)CCN3CCOCC3)cc2CC(=O)N([C@@H](C)CO)C[C@@H]1C | · | 7% | -5% | ? | -3 | ·
Nc1cccc(-c2nc3ccc(C(=O)c4ccccc4)cc3[nH]2)c1 | -19% | 0.82µM* | 0.73µM* | ? | 49 | -22%
COc1cccc(C(=O)N(C)Cc2c(C)nn(C3CCS(=O)(=O)C3)c2C)c1 (stereo not drawn) | · | 18% | -17% | 1% | 17 | ·
CC(c1ccon1)N(C)Cc1cn(Cc2ccccc2)nc1-c1ccc2c(c1)OCO2 (stereo not drawn) | -19% | ? | 18µM* | ? | -29 | 0%
O=C(O)c1cc(Nc2nc(N3CCOCC3)nc(N3CCOCC3)n2)ccc1Cl | -1% | 0% | -13% | 1% | 33 | -10%
COc1cc(C(C)=O)ccc1OCC(=O)OC(C)C(=O)c1ccc(F)cc1 (stereo not drawn) | · | 2% | 27% | 0% | 1 | ·
COC(=O)[C@@]12C[C@@H](CC(=O)N3CCSCC3)C(=O)N(Cc3ccccc3)C1=CCC(C)(C)C2 | · | ? | -16% | · | -11 | ·
Cc1ccc(S(=O)(=O)Nc2cccc3ncccc23)s1 | 0.56µM* | 1µM* | 0.92µM* | ? | -112* | 0.28µM*
